# Many of the other results were omitted from the sample, so hits are more common in it than they were.
# TbPYK inhibitor: blocks Trypanosoma brucei pyruvate kinase | Q57TT1 | TbPYK enzyme, Kinase-Glo Plus ATP luminescence, 45 min | Potency, µM (top dose mostly 76.8 µM), without a hit: at the highest dose activity, negative = inhibition, hits mostly inhibitors | 410,000 compounds, 0.12% hits; also: potency is read from the fitted curve at half-maximal effect; % is scaled to controls: 0 for no effect and ±100 for the full control effect; nearly all actives have a fitted effect of over 50% in size
#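 Quantitative HTS: titrated library compounds versus trypanosomal pyruvate kinase in TEA buffer (pH 7.2) containing KCl, MgCl2, BSA and Tween-20. Reactions were initiated with ADP, 130 uM final. Kinase-Glo Plus luminescence was read after 45 min at RT.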
# Giardia FBPA inh: Giardia lamblia aldolase inhibition; A8B2U2; Potency, µM (series often up to 59.6 µM), for inactives: top-dose activity, negative = inhibition, hits mostly inhibitors; purified Giardia FBPA; 290,000 compounds, 0.71% hits; also: potency is read from the fitted curve at half-maximal effect; % is scaled to controls: 0 for no effect and ±100 for the full control effect; nearly all actives have a fitted effect of over 55% in size
#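 Giardia FBPA (40 nM reagent) was preincubated 10 min at RT with compound (up to 57.5 uM final), then substrate plus GAPDH/TPI/NAD/arsenate coupling system with diaphorase/resazurin was added; resorufin fluorescence (525/598 nm) was read after 20 min.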
# Shiga toxin inh: Shiga toxin inhibition; Vero cells, Shiga toxin protein synthesis inhibition reporter; inhibition, % at 38.7 µM; 290,000 compounds, 9.2% hits; in the data active = inhibition mostly above about 28%, no sharp cut-off; inactive = mostly below about 43%; also: 0% is about no effect
# Cycloheximide cs: counter-screen for Shiga toxin inhibitors: cycloheximide protein synthesis inhibition; AID 2314; max response, %; cell reporter, cycloheximide protein synthesis inhibition counterscreen; 300,000 compounds, 12% hits; in the data active = max response mostly above about 13%, no sharp cut-off; inactive = mostly below about 14%; also: read at 38.3 µM for the half of the compounds with a filed dose; 0% is about no effect
# Sm TGR block: blocks Schistosoma mansoni thioredoxin glutathione reductase; Q962Y6; purified TGR, DTNB reduction, TNB absorbance 405 nm; Potency, µM (series often up to 114 µM), for inactives: at the top dose activity change, negative = inhibition, actives largely listed as inhibitors; 360,000 compounds, 3% hits; AID 485364; also: potency is read from the fitted curve at half-maximal effect; % is scaled to controls: 0 for no effect and ±100 for the full control effect; nearly all actives have a fitted effect of over 60% in size
#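 Kinetic colorimetric format: TGR-catalysed, NADPH-driven DTNB reduction monitored via TNB absorbance. Enzyme dispensed at 20 nM; compound exposure 15 min at room temperature before reaction start.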
# LmPK inhibitor: LmPK (Leishmania mexicana) enzyme inhibition; Q27686; purified LmPK, Kinase-Glo ATP luminescence, 1 h; Potency, µM (series often up to 57.5 µM), inactives show at the top dose activity change, negative = inhibition, most hits filed as inhibitors; 290,000 compounds, 0.37% hits; AID 1721; also: potency is read from the fitted curve at half-maximal effect; % is scaled to controls: 0 for no effect and ±100 for the full control effect
# Target sequence (Q27686 whole entry, looked up): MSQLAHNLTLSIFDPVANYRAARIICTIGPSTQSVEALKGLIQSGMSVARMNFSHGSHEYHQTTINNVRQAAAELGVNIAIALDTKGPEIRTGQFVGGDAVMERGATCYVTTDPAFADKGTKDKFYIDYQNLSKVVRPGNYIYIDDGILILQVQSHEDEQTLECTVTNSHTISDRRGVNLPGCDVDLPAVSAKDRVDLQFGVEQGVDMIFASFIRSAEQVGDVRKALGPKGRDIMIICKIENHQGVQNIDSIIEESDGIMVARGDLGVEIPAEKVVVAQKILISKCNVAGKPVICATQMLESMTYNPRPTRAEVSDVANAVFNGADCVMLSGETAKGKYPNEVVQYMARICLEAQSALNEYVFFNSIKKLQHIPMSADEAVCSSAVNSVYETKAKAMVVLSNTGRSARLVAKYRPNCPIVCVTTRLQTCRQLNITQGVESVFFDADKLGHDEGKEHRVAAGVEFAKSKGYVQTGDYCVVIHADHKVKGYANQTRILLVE
#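 Pyruvate kinase activity monitored as ATP production (luciferase luminescence). Conditions: 0.1 nM enzyme, 0.5 mM PEP, 0.1 mM ADP, 1 h, RT; normalized against uninhibited and no-enzyme wells.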
# * = called active by the depositor; ? = inconclusive; . = no result given; [ ] = remark or other dose. Unless noted, calls follow the shape of the dose curve; as a rule, active = well fitted curve in the direction sought with a large enough effect; inconclusive = small, poorly fitted or top-dose-only effect, or another doubt; inactive = no such curve, though single readings can be large; an effect the other way counts as inactive or inconclusive.
SMILES,TbPYK inhibitor,Giardia FBPA inh,Shiga toxin inh,Cycloheximide cs,Sm TGR block,LmPK inhibitor
Cc1[nH]c2ccccc2c1/C=C(\C#N)C(=O)NC(C)c1ccccc1 (stereo not drawn),-5.4%,0.1%,-5.3,-2.9,0.0%,-3.4%
Cc1ccc(-n2c3c(cc(C(=O)NCc4ccco4)c2=O)C(=O)CC(C)(C)C3)cc1,-1.2%,1.4%,12.4,7.5,22.4µM*,2.3%
BrC(=C\c1ccccc1)/C=N/N1CCN(Cc2ccccc2)CC1,-2.6%,-1.6%,12.7,21.9*,4.5%,6.7%
COc1ccc(NC(=O)CSc2nc(-c3ccco3)cc(C(F)(F)F)n2)cc1,1.5%,.,.,.,2.6%,.
O=S(=O)(NCc1cn2ccccc2n1)c1cccs1,9.2%,-11.2%,53.2*,29.2*,0.3%,-0.5%
O=C(CN1CCCCC1)Nc1nc(-c2ccccc2)cs1,-1.2%,3.2%,35.0*,34.6*,18.0%,0.6%
COC(=O)NC(/C=C/c1ccco1)[C@@]1(C(=O)OC)CCCC1=O (stereo partly drawn),.,0.8%[12.9 µM],.,.,.,.
Cc1ccccc1C(=O)NC(=S)Nc1sc2c(c1C#N)CCCC2,4.4%,-13.0%,1.9,11.0,-26.9%,3.8%
CC(=O)Nc1nn(C)c2nc3cc(C)ccc3cc12,-4.1%,-4.2%,-3.0,-8.4,4.5%,-2.0%
O=C(NC(=S)Nc1cccc2cc(O)ccc12)c1ccccc1Br,1.2%,.,10.0,5.6,35.5µM*,-4.7%
Cc1ccc2cc(CCNC(=O)c3cccs3)c(=O)[nH]c2c1C,1.2%,11.1%,47.4*,44.6*,-0.2%,-2.2%
O=C1C2C3C=CC(CC3)C2C(=O)N1c1ccccc1F (stereo not drawn),-10.2%,2.5%,-5.4,-0.4,0.0%,-8.7%
COC(=O)CCNC(=O)NC(CCC(C)C)c1c(-n2cccc2)sc2c1CCN(C)C2 (stereo not drawn),-6.2%,.,.,.,-21.6%,.
